From PubChem BioAssay
N-glyco inh = blocks N-linked glycosylation in D54 reporter cells | 360,000 tested, 0.23% active | D54 ERlucT glycosylation luciferase reporter, 24 h; percent of 100 nM tunicamycin response | reporter increase, % at 12.5 µM;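 active means mean luciferase reporter signal, scaled so untreated is 0 and the glycosylation-blocking control 100, at or above a set limit in every replicate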;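 further: luciferase carries N-glycosylation sites so blocking glycosylation raises the light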
ALR H2O2 inh = inhibitors of human sulfhydryl oxidase ALR. 290,000 tested, 3.8% active. purified ALR, DTT oxidation, H2O2 HRP-luminol luminescence. P55789. inhibition, % (concentration not given with the values);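 active means mean replicate inhibition above about 79%, with every replicate also reaching it, limit read from the data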
Target sequence (P55789 whole entry, looked up): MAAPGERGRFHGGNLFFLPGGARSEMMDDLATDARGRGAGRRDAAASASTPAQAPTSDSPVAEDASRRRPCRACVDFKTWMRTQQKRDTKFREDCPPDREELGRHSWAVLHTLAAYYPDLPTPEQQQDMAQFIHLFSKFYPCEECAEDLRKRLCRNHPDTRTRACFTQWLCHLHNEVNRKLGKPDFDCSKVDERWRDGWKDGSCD
CDK5 inh = CDK5/p35 (human) kinase inhibition; Q00535+Q15078; Recombinant CDK5/p35, ADP-Glo luminescence, 60 min; inhibition, % at 10 µM; 330,000 tested, 0.01% active; AID 488839;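 active means highest replicate inhibition of at least 50% and at least 75% of replicates reaching 50%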
SUMO Mot1 rescue = SUMOylation pathway inhibition by Mot1-301 growth rescue | growth rescue, % at 18.8 µM | 320,000 tested, 1% active | S. cerevisiae Mot1-301 growth rescue, ATP luminescence, 38.5C; percent above DMSO median, 100 means doubled;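 active means every valid replicate shows activation above 250% relative to neutral control wells; inactive means the rest, any valid replicate at or below 250%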
NSD2 inh = inhibitors of human histone methyltransferase NSD2; O96028; 310,000 tested, 0.54% active; AID 743445; NSD2 peptide methylation, AlphaScreen, 120 min; inhibition, % at 12.5 µM; in the data active means inhibition above about 50%
Casp6 inh = caspase-6 (human) enzyme inhibition. P55212. purified caspase-6, Z-VEID-R110 cleavage fluorescence. inhibition, % at 12.5 µM. 350,000 tested, 0.53% active. AID 686996;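 active means mean inhibition across replicates at least about 35%, with every replicate also reaching that limit, limit read from the data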
Hits are given with their value; 0 = inactive; - = no result shown. Rows were chosen to be rich in hits. Some 3.9% of all compounds tested hit in one or more screens of this group.

SMILES	N-glyco inh	ALR H2O2 inh	CDK5 inh	SUMO Mot1 rescue	NSD2 inh	Casp6 inh
CCCc1ccc(-c2cc(N)n[nH]2)cc1	0	98.9	0	0	0	0
CN1CCN(C(c2ccc(C(F)(F)F)cc2)c2cc(Cl)c3cccnc3c2O)CC1 (stereo unspecified)	-	0	-	0	0	0
C[C@H]1CN([C@@H](C)CO)C(=O)c2cc(NC(=O)Cc3cn(C)c4ccccc34)ccc2O[C@H]1CN(C)S(=O)(=O)c1ccc(F)cc1	-	-	-	-	-	0
Cc1ccc(/C=N/Nc2ccc3ccccc3n2)o1	0	98.6	0	-	-	0
CC(C)(O)c1cn([C@@H]2C[C@@H]3O[C@H](CO)CC[C@@H]3O[C@@H]2CCc2ccc(-c3cccnc3)cc2)nn1	-	-	-	-	-	0
CN1C(=O)C(=O)/C(=C(/O)c2ccc(Br)cc2)C1c1ccc(Cl)cc1 (stereo unspecified)	0	0	0	0	0	0
CCN1/C(=C/C(C)=O)Sc2ccc(OC)cc21	0	-	-	0	0	-
O=C(C[C@H]1C=C[C@H](NC(=O)c2ccc(F)cc2)[C@@H](CO)O1)NCCc1ccccc1	-	-	-	-	-	0
CCN(CCCNC(=O)C1CCN(S(=O)(=O)N2CCOCC2)CC1)c1cccc(C)c1	0	99.5	0	0	0	-
O=C(CSc1nnc(-c2ccncc2)o1)N1CCCCCC1	0	-	0	-	0	0
Cc1ccc(S(=O)(=O)N[C@H]2CC[C@H](CC(=O)N3CCN(c4ccccc4)CC3)O[C@@H]2CO)cc1	-	-	-	-	-	0
CC(Cl)C(=O)NNc1cccc(Cl)n1 (stereo unspecified)	0	97	0	0	0	-
Cn1nc(C(C)(C)C)c([N+](=O)[O-])c1C(=O)N1CCCCCC1	0	0	0	444	0	0
Cc1ccc(C)c(S(=O)(=O)N2CCN(C(C)C(=O)Nc3ccccc3-c3ccccc3)CC2)c1 (stereo unspecified)	0	0	0	0	-	35.1
Nc1nnc(N2CCCCC2)s1	0	90.5	0	0	0	-
O=C(CSc1c2c(nc3cc(Cl)ccc13)CCCC2)NCCN1CCOCC1	0	0	0	0	0	0
CC1CCN(c2ccc(S(=O)(=O)N3CCC(C)CC3)cc2N)CC1	0	0	0	0	0	0
O=C(Cn1cnc2ccccc2c1=O)N1CCc2ccccc2C1	0	0	0	497.7	0	0
O=S(=O)(Nc1nc(-c2ccccc2)cs1)c1cc(Cl)ccc1Cl	0	90	0	0	0	0
O=c1[nH]c(=O)n(C2CC(O)C(CO)O2)cc1I (stereo unspecified)	81	-	0	-	0	0
C=CCN=c1scc(-c2ccco2)n1/N=C/c1ccc(O)c(O)c1O	0	99	0	0	0	0
Cc1ccc(OCC(=O)NCCN2CCOCC2)cc1C	0	86.9	0	0	0	-
CCOc1cc2c(C#N)c(N3CCCC3)nc(N)c2c(N)n1	0	0	0	0	-	0
N#Cc1ccc(-c2ccc([C@@H]3[C@@H](CO)N4C(=O)CN(C(=O)C5CCC5)C[C@@H]34)cc2)cc1	-	-	-	-	-	0
Nc1ccc2nc3c(=O)n(CCc4ccccc4)c(=O)[nH]c3nc2c1	0	0	-	0	0	0
SMILES	N-glyco inh	ALR H2O2 inh	CDK5 inh	SUMO Mot1 rescue	NSD2 inh	Casp6 inh
Cc1cnc(C=NNC(N)=S)c2cccc(N)c12	0	-	0	-	0	66
COc1ccc(C(=O)NNC(=S)NC(=O)c2ccc(Br)o2)cc1OC	0	85.6	0	0	0	0
COc1ccc(NC2CCCN(C(=O)c3cccc(N(C)C)c3)C2)cc1 (stereo unspecified)	0	-	0	-	0	0
CCCCCn1c(Br)nc2c1c(=O)n(CC(N)=O)c(=O)n2C	0	92	0	0	0	-
O=C1C(=NO)CCc2ccccc21	0	-	0	-	77	68
Cc1ccc(S(=O)(=O)N[C@H]2CC[C@@H](CCn3cc(-c4cccnc4)nn3)O[C@@H]2CO)cc1	-	-	-	-	-	0
Cc1ccc(NC(=O)c2cc(S(=O)(=O)N(C)C)ccc2N2CCCC2)cc1S(=O)(=O)N(C)C	60	0	0	0	0	0
Cc1nc(-c2ccc(S(=O)(=O)N3CCCCCC3)cc2)cs1	0	0	0	0	0	-
CCCN1CNC(=S)N(c2ccccc2C)C1	0	0	0	-	0	56
CC(=O)Nc1ccc(NC(=O)CSc2nc(=O)n(CCCN3CCOCC3)c3c2CCC3)cc1	0	-	-	-	0	0
O=C(C[C@H]1CC[C@H](NC(=O)C2CCC2)[C@@H](CO)O1)NC1CCCCC1	-	-	-	-	-	0
